Where “and” joins values, the source holds several entries; their conditions need not be identical. Equal values may be shown once. Inconclusive results are not listed. Some compounds were tested as several samples or in several runs, with calls that do not always agree. Calls of active or inactive are those of the source. The calls were made as follows, unless noted: active = hit-call score of the fitted dose curve at least 0.9, where 1 is the maximum; inactive = score below 0.9.
How the values were obtained:
[1] = biological target: human Retinoic Acid Receptor gamma (RARg), RARG (gene 5916) (UniProt P13631); assay: ATG_RARg_TRANS: Attagene TRANS-FACTORIAL HepG2 Assay for human Retinoic Acid Receptor gamma (RARg) (AID 2283009; active = hit-call score of the fitted dose curve at least 0.9, where 1 is the maximum;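 as to AC50: AC50 is for reporter induction above DMSO meaning RARg activation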)
How it was run: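 Transient transfection of HepG2 with multi-reporter constructs, then 24 h chemical treatment. Total RNA isolated, reverse-transcribed, PCR-amplified, fluorescently labelled and resolved by capillary electrophoresis; activity scored as mRNA induction versus DMSO.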

[2] = biological target: human RAR-related Orphan Receptor beta (RORb), RORB (gene 6096) (UniProt Q92753); assay: ATG_RORb_TRANS: Attagene TRANS-FACTORIAL HepG2 Assay for human RAR-related Orphan Receptor beta (RORb) (AID 2283010; active = hit-call score of the fitted dose curve at least 0.9, where 1 is the maximum)
How it was run: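 Readout is reporter-gene mRNA induction, detected as fluorescence after RT-PCR and capillary electrophoresis, fitted for gain of signal against DMSO controls. Transiently transfected HepG2 liver cells carrying GAL4-UAS reporter constructs were treated for 24 hours.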

[3] = biological target: Retinoic acid receptor RXR-alpha (Homo sapiens) (UniProt P19793); assay: ATG_RXRa_TRANS: Attagene TRANS-FACTORIAL HepG2 Assay for human Retinoid X Receptor alpha (RXRa) (AID 2283012; active = hit-call score of the fitted dose curve at least 0.9, where 1 is the maximum)
How it was run: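 Transient transfection of human HepG2 with multiple GAL4-UAS reporter constructs; 24 h compound exposure; total RNA isolated, reverse-transcribed, PCR-amplified, 6-FAM labelled, HpaI-cut, resolved by capillary electrophoresis. Positive-direction fit versus DMSO.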

[4] = biological target: human Thyroid Receptor alpha (THRa1), THRA (gene 7067) (UniProt P10827); assay: ATG_THRa1_TRANS: Attagene TRANS-FACTORIAL HepG2 Assay for human Thyroid Receptor alpha (THRa1) (AID 2283014; active = hit-call score of the fitted dose curve at least 0.9, where 1 is the maximum)
How it was run: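 Transcripts from GAL4-UAS-driven reporters, measured after 24 h compound exposure by RT-PCR plus capillary electrophoresis of 6-FAM-labeled fragments, were fitted for gain of signal relative to DMSO. Cells: transiently transfected HepG2 expressing NR-Gal4 chimeras.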

[5] = read-out: E-selectin (Homo sapiens) (UniProt P16581); assay: BSK_3C_Eselectin: BioMAP Diversity Plus: 3C Assay for Eselectin Biomarker Activity (AID 2283015); conditions: primary human endothelial cells (HUVEC); actives raise or lower the signal
How it was run: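 E-selectin ELISA readout, fitted bidirectionally relative to DMSO, taken 24 h post-dosing in HUVEC cultures of the 3C system. Overt cytotoxicity tracked with sulforhodamine B staining of parallel wells.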

[6] = read-out: Interleukin-1 alpha (IL1a), IL1A (gene 3552); assay: BSK_BE3C_IL1a: BioMAP Diversity Plus: BE3C Assay for Interleukin-1 alpha (IL1a) Biomarker Activity (AID 2283016); conditions: primary human bronchial epithelial cells; actives raise or lower the signal
How it was run: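 BE3C primary human bronchial epithelium; cpd 24 h; IL-1a by ELISA; bidirectional fit vs DMSO; parallel SRB (0.1% SRB, 10% TCA fix, 560 nm) for cytotoxicity.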

[7] = read-out: Monocyte Chemoattractant Protein-1 (MCP1), CCL2 (gene 6347); assay: BSK_3C_MCP1: BioMAP Diversity Plus: 3C Assay for Monocyte Chemoattractant Protein-1 (MCP1) Biomarker Activity (AID 2283017); conditions: primary human endothelial cells (HUVEC); actives raise or lower the signal
How it was run: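 MCP-1 was measured by ELISA 24 h after dosing in primary HUVEC 3C cultures and fitted in both directions relative to DMSO; cytotoxicity was checked by SRB total-protein staining in parallel wells.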

[8] = read-out: Monocyte Chemoattractant Protein-1 (MCP1), CCL2 (gene 6347); assay: BSK_4H_MCP1: BioMAP Diversity Plus: 4H Assay for Monocyte Chemoattractant Protein-1 (MCP1) Biomarker Activity (AID 2283018); conditions: primary human endothelial cells (HUVEC); actives raise or lower the signal
How it was run: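 ELISA read-out of MCP-1 from human vascular endothelial primary cells taken at 24 hours after compound exposure. Activity was fitted in both directions relative to DMSO, which served as negative control.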

[9] = read-out: Human Leukocyte Antigen - DR isotype (HLADR), HLA-DRA (gene 3122); assay: BSK_3C_HLADR: BioMAP Diversity Plus: 3C Assay for Human Leukocyte Antigen - DR isotype (HLADR) Biomarker Activity (AID 2283019); conditions: primary human endothelial cells (HUVEC); actives raise or lower the signal
How it was run: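 Bidirectional fitting against DMSO was applied to the HLA-DR ELISA signal from human umbilical vein endothelial cells, 24 h post-dose. Cytotoxicity came from parallel SRB total-protein staining; 3C proliferation was counted by SRB at 48 h.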

[10] = biological target: human Retinoid X Receptor beta (RXRb), RXRB (gene 6257) (UniProt P28702); assay: ATG_RXRb_TRANS: Attagene TRANS-FACTORIAL HepG2 Assay for human Retinoid X Receptor beta (RXRb) (AID 2283013; active = hit-call score of the fitted dose curve at least 0.9, where 1 is the maximum)
How it was run: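 Transfect HepG2 with GAL4-UAS multi-reporter constructs (chimeric NR-Gal4, TRANS format); dose compound 24 h; isolate RNA, RT-PCR, FAM primer extension, HpaI digest; quantify by capillary electrophoresis; positive direction vs DMSO.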

Measured: AC50

Sequence of human Retinoid X Receptor beta (RXRb), RXRB (gene 6257) (P28702 whole entry, looked up, the tested form may be a part): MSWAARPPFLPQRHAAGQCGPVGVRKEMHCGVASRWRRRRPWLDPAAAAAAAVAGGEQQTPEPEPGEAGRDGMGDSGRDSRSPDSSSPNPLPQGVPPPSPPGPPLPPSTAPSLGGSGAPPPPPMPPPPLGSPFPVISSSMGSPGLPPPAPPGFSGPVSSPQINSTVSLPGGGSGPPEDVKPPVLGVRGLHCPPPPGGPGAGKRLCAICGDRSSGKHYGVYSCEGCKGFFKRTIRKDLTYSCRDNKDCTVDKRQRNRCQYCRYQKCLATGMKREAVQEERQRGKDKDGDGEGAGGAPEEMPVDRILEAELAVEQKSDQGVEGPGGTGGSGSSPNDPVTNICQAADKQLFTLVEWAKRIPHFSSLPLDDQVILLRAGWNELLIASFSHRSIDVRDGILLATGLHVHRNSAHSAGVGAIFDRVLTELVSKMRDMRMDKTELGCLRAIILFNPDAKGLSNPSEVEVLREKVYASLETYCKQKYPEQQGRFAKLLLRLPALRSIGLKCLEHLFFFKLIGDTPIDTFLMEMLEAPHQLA
Sequence of human Thyroid Receptor alpha (THRa1), THRA (gene 7067) (P10827 whole entry, looked up, the tested form may be a part): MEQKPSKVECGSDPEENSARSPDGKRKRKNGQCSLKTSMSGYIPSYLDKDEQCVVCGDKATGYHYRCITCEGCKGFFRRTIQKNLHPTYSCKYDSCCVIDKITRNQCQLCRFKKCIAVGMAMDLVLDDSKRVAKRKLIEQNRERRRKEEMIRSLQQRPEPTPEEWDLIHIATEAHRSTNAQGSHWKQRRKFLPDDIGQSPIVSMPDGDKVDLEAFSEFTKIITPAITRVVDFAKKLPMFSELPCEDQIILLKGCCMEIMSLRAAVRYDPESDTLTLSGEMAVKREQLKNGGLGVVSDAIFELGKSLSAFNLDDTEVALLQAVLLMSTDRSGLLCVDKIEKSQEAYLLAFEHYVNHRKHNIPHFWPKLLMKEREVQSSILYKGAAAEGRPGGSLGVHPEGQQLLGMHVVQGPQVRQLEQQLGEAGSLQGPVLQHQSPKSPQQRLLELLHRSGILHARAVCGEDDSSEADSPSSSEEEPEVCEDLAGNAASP
Sequence of Retinoic acid receptor RXR-alpha (Homo sapiens) (P19793 whole entry, looked up, the tested form may be a part): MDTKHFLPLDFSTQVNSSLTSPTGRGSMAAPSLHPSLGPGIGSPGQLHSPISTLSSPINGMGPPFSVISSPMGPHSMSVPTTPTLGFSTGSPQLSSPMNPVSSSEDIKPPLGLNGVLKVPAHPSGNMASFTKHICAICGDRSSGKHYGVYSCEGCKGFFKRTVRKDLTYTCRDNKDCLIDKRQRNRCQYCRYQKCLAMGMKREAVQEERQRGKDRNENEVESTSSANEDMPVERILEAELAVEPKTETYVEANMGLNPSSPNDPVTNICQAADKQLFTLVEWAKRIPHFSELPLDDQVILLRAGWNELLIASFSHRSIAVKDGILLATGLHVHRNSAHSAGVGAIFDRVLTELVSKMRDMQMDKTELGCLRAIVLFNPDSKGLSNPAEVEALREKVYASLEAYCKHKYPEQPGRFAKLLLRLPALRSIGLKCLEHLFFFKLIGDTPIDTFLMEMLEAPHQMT
Sequence of E-selectin (Homo sapiens) (P16581 whole entry, looked up): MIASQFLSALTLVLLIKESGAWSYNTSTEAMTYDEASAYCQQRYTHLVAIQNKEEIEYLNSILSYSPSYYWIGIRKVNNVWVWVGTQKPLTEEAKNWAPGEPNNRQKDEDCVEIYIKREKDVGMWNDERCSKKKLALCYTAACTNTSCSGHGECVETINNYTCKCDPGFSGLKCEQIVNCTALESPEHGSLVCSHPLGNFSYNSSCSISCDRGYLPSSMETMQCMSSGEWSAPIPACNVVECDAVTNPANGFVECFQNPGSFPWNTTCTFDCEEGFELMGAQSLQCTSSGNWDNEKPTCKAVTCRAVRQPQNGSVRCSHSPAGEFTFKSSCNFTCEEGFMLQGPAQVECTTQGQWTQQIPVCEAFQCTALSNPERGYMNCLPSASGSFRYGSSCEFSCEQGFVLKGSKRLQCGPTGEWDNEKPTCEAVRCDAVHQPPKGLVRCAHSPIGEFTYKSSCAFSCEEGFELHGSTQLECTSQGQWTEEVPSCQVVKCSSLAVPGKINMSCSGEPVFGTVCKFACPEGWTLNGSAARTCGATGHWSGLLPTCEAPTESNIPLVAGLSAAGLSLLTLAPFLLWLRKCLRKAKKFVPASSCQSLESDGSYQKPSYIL
Sequence of human RAR-related Orphan Receptor beta (RORb), RORB (gene 6096) (Q92753 whole entry, looked up, the tested form may be a part): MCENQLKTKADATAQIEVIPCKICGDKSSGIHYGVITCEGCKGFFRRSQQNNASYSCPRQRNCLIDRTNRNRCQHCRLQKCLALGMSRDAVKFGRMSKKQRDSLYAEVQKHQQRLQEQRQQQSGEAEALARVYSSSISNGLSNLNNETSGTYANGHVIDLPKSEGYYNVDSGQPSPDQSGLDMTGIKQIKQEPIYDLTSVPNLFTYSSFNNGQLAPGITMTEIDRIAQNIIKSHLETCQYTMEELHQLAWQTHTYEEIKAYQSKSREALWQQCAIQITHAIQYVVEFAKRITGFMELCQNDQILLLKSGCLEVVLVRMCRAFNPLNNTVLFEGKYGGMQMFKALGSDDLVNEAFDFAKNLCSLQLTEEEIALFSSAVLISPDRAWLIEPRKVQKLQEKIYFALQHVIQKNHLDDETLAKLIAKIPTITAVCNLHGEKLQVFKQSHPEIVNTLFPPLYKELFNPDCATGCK
Sequence of human Retinoic Acid Receptor gamma (RARg), RARG (gene 5916) (P13631 whole entry, looked up): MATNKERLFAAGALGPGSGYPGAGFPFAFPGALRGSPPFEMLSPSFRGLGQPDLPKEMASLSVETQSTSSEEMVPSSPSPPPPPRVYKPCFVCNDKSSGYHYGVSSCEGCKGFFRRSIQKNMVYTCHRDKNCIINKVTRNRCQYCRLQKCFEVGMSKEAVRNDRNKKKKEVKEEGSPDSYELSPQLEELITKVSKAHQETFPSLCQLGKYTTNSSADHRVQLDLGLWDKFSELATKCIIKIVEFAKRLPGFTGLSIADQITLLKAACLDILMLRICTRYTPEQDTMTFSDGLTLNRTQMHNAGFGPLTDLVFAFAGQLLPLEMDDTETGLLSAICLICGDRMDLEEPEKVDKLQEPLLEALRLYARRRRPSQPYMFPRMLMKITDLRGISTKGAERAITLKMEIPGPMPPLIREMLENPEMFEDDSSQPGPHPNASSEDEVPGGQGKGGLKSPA

CCCCCCCCCc1ccc(O)cc1
active: [5] 14.3 µM | [6] 17.3 µM | [7] 14.6 µM | [8] 12.3 µM | [9] 14.1 µM
inactive: [1] | [2] | [3] | [4]

C[C@]12CCC(=O)C=C1CC[C@@H]1[C@@H]2CC[C@@]2(C)[C@H]1CC[C@]2(C)O
inactive: [1] | [2] | [3] | [10] | [4] | [5] | [6] | [7] | [8] | [9]

O=C(O)C(F)(F)C(F)(F)C(F)(F)C(F)(F)C(F)(F)C(F)(F)C(F)(F)C(F)(F)F
active: [10] 13.3 µM and 41.1 µM and 26.3 µM | [6] 35 µM and 49.9 µM and 46.6 µM | [7] 54.7 µM | [9] 57.3 µM and 55 µM
inactive: [1] | [2] | [3] | [4] | [5] | [7] | [8] | [9]

O=C(O)C(F)(F)C(F)(F)C(F)(F)C(F)(F)C(F)(F)C(F)(F)C(F)(F)C(F)(F)C(F)(F)F
inactive: [1] | [2] | [3] | [4] | [5] | [8]
active: [1] 33.4 µM | [10] 18.1 µM and 13.4 µM and 13.2 µM | [5] 53.8 µM and 54.9 µM | [6] 18.5 µM and 11.9 µM and 13.4 µM | [7] 32.5 µM and 54.6 µM and 52.9 µM | [8] 48.2 µM and 53.7 µM | [9] 33.2 µM and 53.3 µM and 56.7 µM

Clc1ccc(C(c2ccccc2Cl)C(Cl)(Cl)Cl)cc1 (configuration not stated)
active: [5] 17.1 µM | [7] 11.4 µM | [8] 9.7 µM | [9] 10.2 µM
inactive: [1] | [2] | [3] | [4] | [6]

Cc1ccccc1CO[C@@H]1C[C@@]2(C(C)C)CC[C@]1(C)O2
inactive: [1] | [3] | [10] | [5] | [6] | [7] | [8] | [9]

O=C(NC(=O)c1c(F)cccc1F)Nc1cc(Cl)c(OC(F)(F)C(F)F)c(Cl)c1
inactive: [1] | [3] | [10] | [4] | [5] | [6] | [7] | [8] | [9]

Cc1cc2c3c(c1)C(c1ccccc1)=N[C@@H](NC(=O)c1ccncc1)C(=O)N3CC2
inactive: [1] | [2] | [3] | [5] | [6] | [7] | [8] | [9]

C=CC(N)=O
inactive: [1] | [2] | [5] | [6] | [7] | [8] | [9]
active: [3] 157 µM | [10] 15.8 µM

N#Cc1ccc(N(CC(N)=O)CC(F)(F)F)cc1C(F)(F)F
inactive: [1] | [3] | [5] | [6] | [7] | [8] | [9]

Clc1ccc(Cl)cc1
inactive: [1] | [2] | [3] | [10] | [5] | [6] | [7] | [8] | [9]

c1cc2ccc3cccc4ccc(c1)c2c34
active: [10] 41.4 µM
inactive: [1] | [3] | [4] | [5] | [6] | [7] | [8] | [9]

CO/C=C(/C(=O)OC)c1ccccc1COc1cccc(C(F)(F)F)n1
inactive: [1] | [3] | [4] | [6] | [8]
active: [10] 13.2 µM | [5] 7.64 µM | [7] 7.3 µM | [9] 9.84 µM

ClC1=C(Cl)[C@]2(Cl)[C@@H]3[C@H]4C[C@H]([C@@H]5O[C@H]45)[C@@H]3[C@@]1(Cl)C2(Cl)Cl
inactive: [3] | [10] | [4] | [5] | [6] | [7]
active: [1] 0.937 µM | [8] 5.75 µM | [9] 7.35 µM

NS(=O)(=O)C(F)(F)C(F)(F)C(F)(F)C(F)(F)C(F)(F)C(F)(F)C(F)(F)C(F)(F)F
active: [5] 32.5 µM and 56.3 µM and 49.4 µM | [6] 43.9 µM and 42.4 µM | [7] 34.4 µM and 47.7 µM and 48.9 µM | [8] 24.8 µM and 37.8 µM and 11.1 µM | [9] 27.1 µM and 42.6 µM and 44.3 µM
inactive: [1] | [2] | [3] | [10] | [4] | [6]

CCOC(=O)C(O)(c1ccc(Cl)cc1)c1ccc(Cl)cc1
active: [5] 32 µM | [7] 31 µM | [8] 25.3 µM | [9] 31.3 µM
inactive: [1] | [3] | [10] | [4] | [6]

CC(C)(O)C(=O)Nc1ccc([N+](=O)[O-])c(C(F)(F)F)c1
active: [10] 22.8 µM and 28.1 µM and 15.6 µM
inactive: [1] | [2] | [3] | [10] | [4] | [5] | [6] | [7] | [8] | [9]

Oc1c(Cl)c(Cl)c(Cl)c(Cl)c1Cl
active: [5] 14 µM and 10.8 µM | [6] 13.8 µM and 21.4 µM | [7] 13.7 µM | [8] 7.96 µM | [9] 14.7 µM and 13.5 µM
inactive: [1] | [2] | [3] | [10] | [4] | [8]

ClC1=C(Cl)[C@]2(Cl)[C@@H]3[C@@H]4C[C@@H]([C@H]5O[C@@H]45)[C@@H]3[C@@]1(Cl)C2(Cl)Cl
inactive: [2] | [3] | [5] | [6] | [7]
active: [1] 2.12 µM | [10] 24.4 µM | [9] 20 µM

Cc1cc(O)ccc1Cl
inactive: [1] | [3] | [10] | [4] | [5] | [6] | [7] | [8] | [9]

COc1ccc(O)c(C(C)(C)C)c1
active: [10] 8.56 µM
inactive: [1] | [4] | [5] | [6] | [7] | [8] | [9]

ClC1=C(Cl)[C@]2(Cl)[C@@H]3[C@@H](Cl)[C@H]4O[C@H]4[C@@H]3C1(Cl)C2(Cl)Cl
active: [9] 11.5 µM
inactive: [1] | [3] | [10] | [5] | [6] | [7] | [8]

O=S(=O)(O)C(F)(F)C(F)(F)C(F)(F)C(F)(F)F
inactive: [1] | [3] | [4] | [5] | [6] | [7] | [8] | [9]

Cc1cc(-c2ccc(N)c(C)c2)ccc1N
inactive: [1] | [3] | [10] | [4] | [5] | [6] | [7] | [8] | [9]

CCC(=O)O[C@H]1CC[C@H]2[C@@H]3CCC4=CC(=O)CC[C@]4(C)[C@H]3CC[C@]12C
active: [5] 32.6 µM | [7] 29 µM | [8] 31.8 µM | [9] 33.9 µM
inactive: [1] | [3] | [10] | [4] | [6]

Cc1cccc([N+](=O)[O-])c1
inactive: [1] | [10] | [5] | [6] | [7] | [8] | [9]

Nc1ccc(-c2ccc(N)cc2)cc1
inactive: [1] | [2] | [3] | [5] | [6] | [7] | [8] | [9]
active: [10] 27.5 µM
